High-throughput results as filed in PubChem BioAssay.
PAFAH1B3 FP inh: PAFAH1B3 (human) inhibition; 340,000 compounds, 0.28% hits; inhibition, % at 3.39 µM; recombinant PAFAH1B3, FP-rhodamine probe, fluorescence polarization;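 active = inhibition above the screen-wide average of all tested compounds plus 3 SD, cut at about 25% in these data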
E coli Lon inh: inhibits E. coli Lon protease; P0A9M0; purified E. coli Lon protease, fluorescence polarization; inhibition, % at 7.94 µM; 360,000 compounds, 0.42% hits; AID 602123; in the data active = inhibition above about 13%, passing the limit was not always enough
Rin1-Abl PPI inh: inhibitors of human Rin1-Abl protein interaction | TR-FRET Rin1/Abl binding, biochemical | 360,000 compounds, 0.4% hits | inhibition, % at 7.35 µM | P00519+Q13671 | AID 588664; in the data active = inhibition above about 5%, passing the limit was not always enough
PAFAH1B2 inh: blocks human PAF acetylhydrolase 1b catalytic subunit 2. P68402. 340,000 compounds, 1.2% hits. recombinant PAFAH1B2, FP-rhodamine activity probe, fluorescence polarization. inhibition, % at 3.39 µM;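 active = inhibition above the mean of all tested compounds plus 3 SD, cut at about 24% in these data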
pPAFAH FP inh: pPAFAH (human) enzyme inhibition | Q13093 | recombinant pPAFAH, FP-rhodamine probe fluorescence polarization | inhibition, % at 3.39 µM | 330,000 compounds, 1.5% hits | AID 463082;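 active = inhibition above the mean inhibition across the screen plus 3 SD, cut at about 25% in these data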;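 also: inhibitors block binding of the rhodamine activity-based probe so polarization drops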
Target sequence (Q13093 whole entry, looked up): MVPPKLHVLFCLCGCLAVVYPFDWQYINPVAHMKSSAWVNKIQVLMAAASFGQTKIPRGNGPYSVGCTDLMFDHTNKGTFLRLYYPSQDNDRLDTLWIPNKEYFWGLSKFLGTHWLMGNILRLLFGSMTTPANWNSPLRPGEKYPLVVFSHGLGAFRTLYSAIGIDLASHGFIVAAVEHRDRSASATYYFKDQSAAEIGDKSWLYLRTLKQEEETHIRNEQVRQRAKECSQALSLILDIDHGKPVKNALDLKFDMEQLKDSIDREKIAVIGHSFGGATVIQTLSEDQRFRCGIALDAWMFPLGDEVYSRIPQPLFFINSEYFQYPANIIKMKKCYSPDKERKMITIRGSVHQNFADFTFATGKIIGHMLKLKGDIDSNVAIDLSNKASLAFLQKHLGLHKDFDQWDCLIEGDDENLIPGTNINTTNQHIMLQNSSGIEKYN
PAFAH2 inh: inhibitors of human PAFAH2; Q99487; recombinant PAFAH2, FP-rhodamine activity probe, fluorescence polarization; inhibition, % at 3.39 µM; 340,000 compounds, 0.99% hits; AID 492956;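 active = inhibition above the mean over all tested compounds plus 3 SD, cut at about 30% in these data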;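 also: inhibitors block probe labeling of enzyme so polarization drops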
PAFAH2 FP conf: PAFAH2 (human) inhibition, confirmed; shares compounds with PAFAH2 inh; 2,300 compounds, 65% hits; recombinant PAFAH2, FP-rhodamine activity probe, fluorescence polarization; inhibition, % at 3.39 µM; AID 493030;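 active = mean inhibition over three repeats above a set limit taken from the earlier primary screen, cut at about 30% in these data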;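 also: inhibitor blocks binding of rhodamine activity probe so polarization falls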
Hits are given with their value; – = inactive; · = not tested or not shown. Most compounds without a hit are left out; they make up all but 3.1% or so of the library.

SMILES	PAFAH1B3 FP inh	E coli Lon inh	Rin1-Abl PPI inh	PAFAH1B2 inh	pPAFAH FP inh	PAFAH2 inh	PAFAH2 FP conf
CCCCn1c(SCC(=O)NC2CC2)nc2ccccc2c1=O	–	–	–	–	–	–	·
N/C(=N\OC(=O)CC1CCCCC1)c1ccc([N+](=O)[O-])cc1	–	–	–	–	–	–	·
Cc1ccc(NC(=O)COC(=O)c2sccc2C)cc1S(=O)(=O)N1CCOCC1	–	–	–	–	–	81	72
CC(=O)c1cccc(NC(=O)COC(=O)c2cccs2)c1	–	–	–	–	–	81.0	76.8
O=C(COC(=O)/C=C/c1ccc(Cl)cc1)NC1CCCCCC1	–	–	–	–	–	79	71
N#C/C(=C\c1ccc(O)c(O)c1)S(=O)(=O)c1ccccc1	–	–	–	–	–	64	49
Cc1ccc2[nH]c3ccccc3c(=O)c2c1	–	–	–	–	–	–	·
O=C(COC(=O)C1CC1)Nc1c(Cl)cccc1C(F)(F)F	–	–	–	–	–	38	–
Nc1ccc(C(=O)OCC(=O)Nc2cccc(S(=O)(=O)NC3=NCCCCC3)c2)cc1[N+](=O)[O-]	–	–	–	–	–	54	60
CCN(CC)c1ccc2c(c1)oc(=O)c1c(Cl)cc(=O)oc12	–	–	–	–	–	36	–
O=C(COC(=O)c1ccc(CNS(=O)(=O)c2ccc(F)c(Cl)c2)cc1)NC1CCCCCCC1	–	–	–	–	–	–	·
COc1ccc(C(=O)OCCOc2cccc(Cl)c2)cc1S(=O)(=O)N1CCOCC1	–	–	–	–	–	35	–
Nc1nnc(CSCc2ccccc2)s1	–	–	–	–	–	–	·
CS(=O)(=O)c1ccc(Cl)c(NC(=O)Cc2ccccc2F)c1	–	–	–	–	–	52	30
CC(C)(O)c1cc2ccc(C#Cc3ccsc3)cc2c(=O)o1	–	–	–	–	–	–	·
Cc1cc(C)c(NC(=O)COC(=O)/C=C/c2cccs2)c(C)c1	–	–	–	–	–	35.5	31.1
C=CCSC1=N/C(=C\c2cc(OCC)c(OC(C)=O)c([N+](=O)[O-])c2)C(=O)S1	–	–	–	–	–	60	65
CC1(C)OC2CC3C4CC(F)C5=CC(=O)C=CC5(C)C4(F)C(O)CC3(C)C2(C(=O)CO)O1 (configuration not stated)	–	–	–	–	–	–	·
Oc1cccc(N2Cc3ccccc3C2)c1	–	–	–	–	–	–	·
O=C(COC(=O)c1ccc(F)cc1F)NCCC1=CCCCC1	–	–	–	–	–	47	31
O=C(O)c1cccc(COc2ccccc2Cl)c1	–	–	–	–	–	–	·
Cc1ccc(NC(=O)COC(=O)c2ccc(-n3nc(C)cc3C)cc2)c(F)c1	–	–	–	–	–	42	43
CN(C)S(=O)(=O)c1ccc(C(=O)N2CCN(S(=O)(=O)c3ccc4c(c3)OCCO4)CC2)cc1	–	–	–	–	·	45	41
O=C(COC(=O)c1ccc(CO)cc1)Nc1ccc(OC(F)F)cc1	–	–	–	–	–	82	74
O=C(O)c1cc(O)ccc1O	–	–	–	–	·	–	·
SMILES	PAFAH1B3 FP inh	E coli Lon inh	Rin1-Abl PPI inh	PAFAH1B2 inh	pPAFAH FP inh	PAFAH2 inh	PAFAH2 FP conf
Cc1cc(C)cc(NC(=O)COC(=O)c2ccc3c(c2)OCCO3)c1	–	–	–	–	–	72	77
COc1cccc2sc(Nc3nnc(-c4ccc(F)cc4)o3)nc12	–	–	–	–	–	65	–
COc1ccc(CN2CCC3CC2c2cc(Cl)ccc23)cc1 (configuration not stated)	–	–	–	–	·	–	·
CS/C(N)=N/N=C/c1cc(C)ccc1O	–	–	–	–	–	–	·
O=C1C(O)CCN1Cc1ccccc1 (configuration not stated)	–	–	–	–	·	–	·
CC(C)(C)[C@@H]1C=C(C(=O)N2CCN(Cc3ccccc3)CC2)O[C@H](OCc2ccc(CO)cc2)C1	–	–	–	–	–	–	·
Cc1cc(C)n(-c2ccc(C(=O)OCC(=O)Nc3ccccc3F)cc2)n1	–	–	–	–	–	62	51
O=C(CCn1c(=O)oc2ccccc21)Nc1cccc(Cl)c1	–	–	–	–	–	43	–
CCOC(=O)C1OC1(c1ccccc1)c1ccccc1 (configuration not stated)	–	–	–	–	·	–	·
CC(C)=CC(=O)OCC(=O)Nc1ccccc1Cl	–	–	–	–	–	51	40
CCOc1ccc(-n2ccc(=O)c(C(=O)Nc3ccc(S(=O)(=O)Nc4nccs4)cc3)n2)cc1	–	–	–	–	–	–	·
COc1ccc(CC(=O)OCC(=O)Nc2ccc(F)cc2)cc1	–	–	–	–	·	–	·
CC1CCc2sc(C(=O)OCC(=O)NCc3ccc(F)cc3)cc2C1 (configuration not stated)	–	–	–	–	–	46.0	40.1
Cc1c(N=Nc2c(-c3ccc([N+](=O)[O-])cc3)[nH]n(C(N)=S)c2=O)cccc1[N+](=O)[O-]	–	–	–	–	·	55.4	36.4
C=CCSC1=N/C(=C\c2ccc3c(c2)OCO3)C(=O)S1	–	–	–	–	–	32	31
Nc1ccc(C(=O)OCc2nc3ccccc3[nH]2)cc1	–	–	–	–	–	88	79
N#CC1(NC(=O)COC(=O)C23CC4CC(CC(O)(C4)C2)C3)CCCCC1	–	–	–	–	–	48	45
O=C1OC(C(Cl)(Cl)Cl)Nc2ccccc21 (configuration not stated)	·	–	–	·	·	·	·
Cc1ccc(-c2c(C(=O)N/N=C/C3CC=CCC3)nnn2-c2nonc2N)cc1 (configuration not stated)	–	–	–	–	–	–	·
Cc1onc(-c2ccccc2)c1C(=O)OCC(=O)N1CCN(c2ccccc2)CC1	–	–	–	–	–	–	·
Cc1ccc(C(=O)OCC(=O)Nc2ccc3c(c2)OCCO3)cc1C	–	–	–	–	·	58	52
COc1cc2c(cc1OC)-c1cc(OCc3cccnc3)nc(=O)n1CC2	–	–	–	–	·	61.3	53.8
Cc1cccnc1NC(=O)CCc1nnc2ccc(N3CCC4(CC3)OCCO4)nn12	–	–	–	–	–	–	·
c1ccc(CCn2nnnc2CN2CCCc3ccccc32)cc1	–	–	–	–	–	–	·
N#Cc1c(NC(=O)COC(=O)c2ccc(O)cc2O)sc2c1CCC2	–	–	–	–	–	–	·
COc1ccc(Cl)cc1C(=O)O/N=C(\N)c1ccc(Cl)cc1	–	–	–	–	–	–	·
O=C1OC(c2cccs2)Sc2ccccc21 (configuration not stated)	·	–	–	·	·	·	·
Cc1ccc(C(=O)OCc2nnc(-c3ccc(Br)cc3)o2)cc1	–	–	–	–	–	72	58
COc1ccc(C(=O)NCC(c2ccccc2)N2CCCC2)cc1S(=O)(=O)N1CCOCC1 (configuration not stated)	–	–	–	–	–	–	·
